HIF-2a block: HIF-2a reporter inhibitors, primary screen, luminescence, 786-0 RCC cells; 360,000 tested, 0.72% active; inhibition, % at 18.8 µM; 786-0 RCC cells HIF-2a reporter, luciferase luminescence, overnight;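 active means inhibition of the luminescence signal of 40% or more relative to plate controls, in a single-dose primary screen at 18.75 µM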
TROY NFkB inh: inhibitors of TROY-driven NF-kB signaling, primary screen, Q293 LMP1-TROYcd cells, NF-kB luciferase, uHTS; Q293 LMP1-TROYcd NF-kB luciferase reporter, 4 h; inhibition, % at 10 µM; 360,000 tested, 0.98% active; AID 1347056, 2019;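 active means compounds whose plate-normalised and pattern-corrected inhibition of the luciferase reporter signal at the single screening dose is 50% or more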
CF NFkB block: inhibitors of PAF-induced NF-kB signaling, primary screen, cell-based, GFP fluorescence, uHTS. KKLEB NF-kB-GFP reporter, GFP fluorescence overnight. inhibition, % at 5 µM. 360,000 tested, 0.86% active;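 active means at least 50% inhibition at 5 µM, scaled per plate between neutral and stimulator controls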;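 further: PAF is a Pseudomonas aeruginosa culture filtrate used as stimulus; plate controls were PAF-stimulated DMSO wells for no effect and unstimulated DMSO wells for full effect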
TWEAK Fn14 block: inhibitors of TWEAK-Fn14 signaling, primary screen, luciferase reporter cells, uHTS; TWEAK-stimulated Fn14 reporter cells, luciferase luminescence, 8 h; 360,000 tested, 2% active; inhibition, % at 10 µM; in the data active means inhibition above about 50%
KKLEB tox: cytotoxicity in KKLEB CF airway cells, primary screen, cytotoxicity control for CF NF-kB inhibitor project, cell-based, uHTS, fluorescence assay plates | KKLEB CF airway cells viability, ATPlite luminescence, overnight; hits give low values; cells stimulated with P. aeruginosa culture filtrate | activity change (cytotoxicity), % at 5 µM | 360,000 tested, 0.36% active | AID 602141, 2011;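 active means corrected activity change at or below -50% at 5 µM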
Peg3 promoter: Peg3 promoter-driven luciferase inhibitors, primary screen, cell-based, HeLa, luciferase luminescence; HeLa PEG-Prom luciferase reporter, overnight; inhibition, % at 20 µM; 360,000 tested, 1.7% active;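 active means inhibition of at least 50% at 20 µM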
* marks the source's active call; other numbers are inactive results; x = no result shown. Compounds with a hit are over-represented: about 4% of the library has one in this group of screens.

SMILES	HIF-2a block	TROY NFkB inh	CF NFkB block	TWEAK Fn14 block	KKLEB tox	Peg3 promoter
O=C(Nc1ccccc1)C1C2CCC3C(CCC21)C3(Cl)Cl (configuration not stated)	-72	38	-1	9	-12	-163
O=C(CCCN1C(=O)S/C(=C\C=C\c2ccccc2)C1=O)Nc1ccc(C(=O)O)cc1	-145	-25	-7	-17	5	-58
COCC(=O)Nc1cc(Cl)ccc1C	2	-3	10	-1	-2	9
COC(=O)c1nn(-c2ccc(-c3ccccc3)cc2)cc1O	-174	47	-8	81*	6	-32
CC(C)CNC(=O)c1c(N)n(/N=C/c2ccccn2)c2nc3ccccc3nc12	3	5	2	11	-1	54*
O=C(Nc1ccc(-n2ccc(C(F)(F)F)n2)cc1)Nc1cccc(Cl)c1	-245	34	35	72*	-18	-113
N#C/C(=C/c1ccc(Sc2nc3ccccc3[nH]2)o1)c1cccc(Br)c1	-25	68*	9	39	-4	31
O=C(N/N=C/c1coc2ccccc2c1=O)c1ccccc1Br	14	21	44	58*	2	-2
OC(c1cc(C(F)(F)F)nc2c(C(F)(F)F)cccc12)C1CCCCN1 (configuration not stated)	18	-9	29	27	-20	93*
COCCNC(=O)c1c(CS(=O)(=O)c2ccccc2)noc1C(=O)NCc1ccccc1	2	-10	-1	7	-13	1
CCN1CCN(CCCNC(=O)c2ccc3c(c2)NC(=O)/C(=C\c2cccc(C)c2)S3)CC1	8	-36	8	-51	-10	107*
O=C(Nc1ccc([N+](=O)[O-])cc1)NN1CCCCCC1	-22	-13	23	10	-15	13
Nc1[nH]c2cc([N+](=O)[O-])ccc2c1-c1ccccn1	4	-27	-67	12	-7	-30
O=C(Nc1ccn(Cc2cccc3ccccc23)n1)c1cccnc1	13	0	7	18	-4	6
CN1CCCN=C1COC(=O)C(O)(c1ccccc1)C1CCCCC1 (configuration not stated)	-7	7	19	1	-64*	-7
O=C(/C=C/c1ccc2c(c1)OCCCO2)c1ccc2ccccc2c1O	-226	61*	8	33	-6	-159
COc1cccc(-c2nc(NC(C)C)c3ccccc3n2)c1O	14	28	6	68*	-7	37
O=C1N=C(N2CCC(Cc3ccccc3)CC2)S/C1=C/c1cn[nH]c1-c1ccccc1	1	47	18	77*	-14	41
CCOc1ccc(CCNc2nc3ccc(C)cc3n3cnnc23)cc1OCC	3	-8	18	-15	-3	2
NC(=O)C1CCN(C(=O)CCSCc2ccccc2)CC1	-9	23	1	-1	5	-17
CCOC(=O)N1CCN(C(=O)CSCC(=O)Nc2nc(-c3ccccc3)cs2)CC1	-167	7	11	26	3	-51
COc1ccccc1/C=C1\SC(=S)N(CCC(=O)NC2=NCCS2)C1=O	72*	28	-13	25	12	9
Fc1ccc(-c2nnc(CN3CCC(c4nc5ccccc5s4)CC3)o2)cc1	15	23	-19	53*	8	5
O=C(CCN1C(=O)/C(=C/c2ccccc2Cl)SC1=S)Nc1ccccc1C(=O)O	5	46	12	10	2	5
COc1cc(C(C(=O)NC2CCCC2)N(Cc2ccco2)C(=O)c2snc(C(N)=O)c2N)cc(OC)c1OC (configuration not stated)	11	-1	-9	8	0	-2
SMILES	HIF-2a block	TROY NFkB inh	CF NFkB block	TWEAK Fn14 block	KKLEB tox	Peg3 promoter
COc1ccc(CN(C2CC2)S(=O)(=O)c2ccccc2Br)cc1	-3	27	15	24	-13	18
O=c1[nH]c2ccccc2nc1-c1ccccc1	-179	-35	-7	-15	16	-121
CC(=O)c1cccc(NS(=O)(=O)c2ccc(N/C=C/C(=O)c3ccc(F)cc3)cc2)c1	5	41	16	89*	-12	-2
CCc1ccc(-c2cc(C)no2)cc1S(=O)(=O)N1CCN(c2ccccn2)CC1	13	50*	-4	-5	-14	9
O=C(OCc1nnc(-c2ccc(Cl)cc2)o1)C12CC3CC(CC(O)(C3)C1)C2	-174	67*	-21	48	5	-222
CCN1CCN(c2c(C=O)c(Cl)nc3ccc(OC)cc23)CC1	25	26	17	56*	0	5
CN1CCN(C(=O)CCN2C(=O)/C(=C/c3ccccc3Cl)SC2=S)CC1	12	18	20	23	5	59*
Cc1c(C(=O)Nc2ccc3c(c2)OCCO3)sc2nc(-c3ccccc3)cn12	-128	67*	-21	85*	2	6
CCN(CC)C(=O)C1=C(C)N(Cc2ccc(OC)cc2)C(=O)C(CC(=O)NCc2cccc3ccccc23)C1 (configuration not stated)	-1	-8	1	9	-2	12
C[C@@H]1CN([C@H](C)CO)C(=O)c2cccc(NC(=O)NC3CCCCC3)c2O[C@@H]1CN(C)C(=O)Nc1ccc(C(F)(F)F)cc1	5	11	-26	6	-8	88*
N=C1S/C(=C\c2cn[nH]c2-c2ccc(F)cc2)C(=O)N1c1ccccc1F	-222	26	50*	7	13	-233
CC1OC(COCc2ccccc2)Cc2[nH][nH]c(=O)c21 (configuration not stated)	-13	-25	x	5	x	x
Fc1ccc(-n2nnc(-c3cnc4ccccc4c3)n2)cc1	21	73*	-28	94*	-12	52*
COc1ccc(S(=O)(=O)NCc2ccccn2)cc1C	0	5	6	-4	0	-4
CC(=O)c1cccc(NC(=O)c2cc(-c3ccco3)nc3ccccc23)c1	2	19	-22	65*	-8	36
Cc1ccc2c(c1)N(CCCC(=O)NCCCN1CCCCC1)C(=O)CO2	4	-7	-1	64*	-5	12
O=C(Nc1cc(S(=O)(=O)N2CCCCC2)ccc1Cl)c1ccccc1NS(=O)(=O)c1ccc(F)cc1	12	52*	66*	65*	-43	53*
Cc1ccc2nc(NC(=S)NC(=O)c3ccc(OC(C)C)cc3)sc2c1	-38	-9	-8	-62	-3	-81

Compound activity (PubChem)
